Common to all, as to assay type: functional
Test [1] deals with Solute carrier family 2, facilitated glucose transporter member 1 (Homo sapiens) (UniProt P11166). The experiment in a line: ST_JUDE_LEISH: Cytotoxicity at 2uM final concentration against transgenic Leishmania Mexicana promastigotes LmGLUT1 that are glucose transport deficient and complemented with the human glucose transporter GLUT1. Activity is measured by DNA content using SYBR green in vitro.

Test [2] concerns the target Hexose transporter 1 (Plasmodium falciparum) (UniProt O97467). The experiment in a line: ST_JUDE_LEISH: Cytotoxicity at 2uM final concentration against transgenic Leishmania Mexicana promastigotes LmPfHT that are glucose transport deficient and complemented with the Plasmodium falciparum hexose transporter. Activity is measured by DNA content using SYBR green in vitro.

Test [3] deals with Glucose transporter (Leishmania mexicana) (UniProt O61059). Kind of test: ST_JUDE_LEISH: Cytotoxicity at 2uM final concentration against transgenic Leishmania Mexicana promastigotes LmGT2 that are glucose transport deficient and complemented with the L. Mexicana glucose transporter 2. Activity is measured by DNA content using SYBR green in vitro.

Chain of Solute carrier family 2, facilitated glucose transporter member 1 (Homo sapiens) (P11166 whole entry): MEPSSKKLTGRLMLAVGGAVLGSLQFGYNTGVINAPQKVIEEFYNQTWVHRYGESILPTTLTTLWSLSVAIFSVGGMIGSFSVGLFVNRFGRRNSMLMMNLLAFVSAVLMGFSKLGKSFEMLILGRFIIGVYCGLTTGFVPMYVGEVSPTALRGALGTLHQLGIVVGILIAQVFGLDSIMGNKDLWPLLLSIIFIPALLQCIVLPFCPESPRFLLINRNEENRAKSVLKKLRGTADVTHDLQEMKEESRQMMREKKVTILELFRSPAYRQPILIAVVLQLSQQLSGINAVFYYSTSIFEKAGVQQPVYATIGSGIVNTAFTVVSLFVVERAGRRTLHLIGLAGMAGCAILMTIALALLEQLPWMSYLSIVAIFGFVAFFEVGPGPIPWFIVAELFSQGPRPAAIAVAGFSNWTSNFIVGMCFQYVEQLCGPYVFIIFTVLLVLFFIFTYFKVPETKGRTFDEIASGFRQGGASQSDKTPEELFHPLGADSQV

The inhibition is the drop in the measured response relative to a control, in per cent. Turning to `Cc1ccn2cc(-c3ccc(NC(=O)c4ccc(Br)o4)cc3)nc2c1`, the inhibition in test [1] was determined as 1.17%; in test [2] it was 2.74%; in test [3], 0.61%.
On the same counts, the results for `O=C(Nc1cccc(F)c1)c1ccc(C(=O)NC2CCN(CC3CCCCC3)CC2)cc1` are 1.87%, 5.33% and 1.84%.
On the same counts, the results for `FC(F)(F)c1ccc2c(NN=Cc3cccc(Cl)c3)ccnc2c1` are 5.93%, 5.5% and 3.57%.
For `O=C(Nc1ccc(OC2CCN(Cc3ccco3)C2)c(Cl)c1)c1ccc2ncccc2c1` (stereo not drawn), the figures for the inhibition in test [1], in test [2] and in test [3] were 0.4%, -3.49% and 0.71%, respectively.
On to `Cc1cc(NC(=O)c2cc(S(=O)(=O)N3CCCCC3)ccc2C)no1`, for which the inhibition in test [1] was 4.25%; in test [2], 4.4%; in test [3], 2.15%.
Take `COC(=O)c1cc(OC2CCOC2=O)cc2c1OC(C)(C)O2` (stereo not drawn): the values for the inhibition in test [1], in test [2] and in test [3] were 10.9%, 12.7% and 8.43%, respectively.
With `N#Cc1c(N)n(CCc2ccc(F)cc2)c2nc3ccccc3nc12`, the inhibition in test [1] was 1.05%; in test [2], 1.58%; in test [3], -0.08%.
Taken in the same sequence, the figures for `CN1CCN(c2nc(NCCNc3ccc([N+](=O)[O-])cc3)c3ccccc3n2)CC1` were 0.92%, 0.91% and 0.54%.
On the same counts, the results for `CCNc1cc(C(=O)N[C@@H](Cc2ccccc2)[C@H](O)CN[C@H](C)C(C)(C)C)cc(N2CCCCS2(=O)=O)c1` are 2.2%, 1.95% and 2.33%.
Taken in the same sequence, the figures for `Cc1nc(C)c(-c2ccc(Oc3ccc(Cl)cc3)c(Cl)c2)c(O)c1Br` were 2.21%, 3.03% and 1.91%.
For the compound `CN(C(=O)/C=C/c1ccccc1F)C1CCN(CCCCCNC(=O)/C=C/c2ccc(Cl)c(Cl)c2)CC1`, the inhibition in test [1] amounted to 5.19%; in test [2], 4.23%; in test [3], 5.34%.
As for `Clc1cccc(CNC2CCN(CC3CCCCC3)CC2)c1`, the inhibition came to 4.03% in test [1], 4.11% in test [2] and 6.03% in test [3].
`CC(=NNC(S)=NCCc1ccccn1)c1ccccn1`: the inhibition in test [1] was 7.78%; in test [2] it was 4.39%; in test [3], 6.19%.
On the same counts, the results for `CCOc1ccc2[nH]c(C)cc(=NN=Cc3ccc(Cl)cc3)c2c1` are -0.27%, 0.45% and -1.27%.
`O=C(CCc1cccc(O)c1)NCC(NCCCNc1cc(=O)c2ccccc2[nH]1)c1cc(Br)cc(Br)c1` (stereo not drawn): the inhibition in test [1] was found to be 8.91%; in test [2] it was 5.63%; in test [3], 6.84%.
On the same counts, the results for `COc1cc(OC)c2c(c1Cl)O[C@]1(C2=O)C(=O)C(Cc2ccccc2)(Cc2ccccc2)C(=O)C[C@H]1C` are 2.41%, 3.13% and 2.6%.
For the compound `Cc1[nH]c(C)c(-c2ccc(OCc3cc(C(F)(F)F)cc(C(F)(F)F)c3)nc2)c(=O)c1Cl`, the inhibition in test [1] stood at 6.26%; in test [2], 9.78%; in test [3], 4.84%.
Regarding `CCCc1ccc(S(=O)(=O)NC2CCN(c3ccnc(Nc4ccc(OC)cc4)n3)C2)cc1` (stereo not drawn), the inhibition in test [1] was determined as 8.11%; in test [2], 9.89%; in test [3], 9.64%.
Taken in the same sequence, the figures for `CC(C#N)Cc1ccc(-c2cnc(N)c3cc(-c4ccnc(N)n4)ccc23)cc1` (stereo not drawn) were 5.38%, 3.48% and -0.93%.
Taken in the same sequence, the figures for `Nc1ncc(-c2ccc(Br)cc2)c(N)n1` were 1.2%, -0.78% and -0.3%.
Take `Cc1cc(NC(=O)c2coc3cc(F)c(N4CC(C)N(C)C(C)C4)cc23)cnc1-c1ccc(C#N)cc1` (stereo not drawn): the inhibition in test [1] is 0.22%; in test [2], -1%; in test [3] it was -1.53%.
Taken in the same sequence, the figures for `CNC(=O)c1ccccc1Nc1nc(Nc2cccnc2)ncc1C` were -2.88%, -0.32% and -0.69%.
Turning to `FC(F)(F)c1cccnc1N1CCC(Nc2nc3cc(Cl)ccc3[nH]2)CC1`, the inhibition in test [1] was 5.58%; in test [2], 1.96%; in test [3] it was 3.47%.
On the same counts, the results for `CO/C(=C\C=C\c1cc2cc(Cl)c(Cl)cc2[nH]1)C(=O)NCCCN1CCN(c2ccc(OC)cc2)CC1` are 2.11%, 2.47% and 1.28%.
Consider `c1nc(CCNc2nc(Nc3ccc4c(c3)OCO4)nc(NC3CCCC3)n2)c[nH]1`, for which the figures for the inhibition in test [1], in test [2] and in test [3] were 1.6%, 2.73% and 0.99%, respectively.
Taken in the same sequence, the figures for `N=C1N=C(N)NC2(CCCCC2)N1OCC1CCCCC1` were -0.96%, -0.44% and -1.26%.
As for `NC1CCN(Cc2cccc(-c3csc(-c4nc5ccccc5[nH]4)c3)c2)C1` (stereo not drawn), the inhibition in test [1] came out at 2.21%; in test [2], 1.55%; in test [3], 4.6%.
Taken in the same sequence, the figures for `O=C(Nc1ccc(-c2ccccc2)cc1)Nc1ccc2c(c1)CCNCC2` were -2.5%, 0.46% and -3.69%.
On the same counts, the results for `CCCN(Cc1nnc(-c2cccs2)o1)C(=O)CSc1nnnn1-c1cc(C)cc(C)c1` are 4.84%, 5.88% and 2.71%.
Taken in the same sequence, the figures for `CC1CN(c2nc(NCCc3ccc(O)cc3)nc(NCc3ccccc3-c3ccc(C(F)(F)F)cc3)n2)CC(C)N1` (stereo not drawn) were 4.25%, 4.62% and 6.55%.
In the case of `CCCNC(=O)c1cncc(-c2cccc(CNC3Cc4ccccc4C3)c2)c1`, the inhibition is -1.27% in test [1], -1.42% in test [2] and -1.3% in test [3].
On the same counts, the results for `Cc1cc(NCCCN2CCCC2=O)n2c(nc3ccccc32)c1C#N` are 0.96%, 3.33% and 2.22%.
Regarding `Cc1ccc(Nc2nc(C)cc(N3CCN(c4ccccc4)CC3)n2)cc1`, the inhibition was found to be 5.18% in test [1], 5.92% in test [2] and 2.13% in test [3].
On the same counts, the results for `O=C(Nc1ccc2ccccc2c1)N(CCCn1ccnc1)Cc1csc(-c2ccc(CNCc3ccccc3)cc2)n1` are -0.95%, 0.41% and 1.63%.
Taken in the same sequence, the figures for `CC(C)(C)c1ccc(NC(=O)c2cccc(CN3CCCN(Cc4cccc(O)c4)CC3)c2)cc1` were 6.18%, 6.24% and 1.99%.
On the same counts, the results for `COc1cccc(NC(=O)NC2CCN(CCCCCNC(=O)/C=C/c3ccc(Cl)c(Cl)c3)CC2)c1` are 0.13%, 0.47% and 3.52%.
